# Experimental data as given in the supplement of paper PMC12494721.
# Counter-ions that a name gives are not always drawn.
# Key:
# Details in all cases: incubation time: 27 h, anaerobic, 37 °C;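 for the amine columns active = adjusted P below 0.05 in both replicates with a change the same way and a mean fold change under 0.8 or over 1.25; inactive = the rest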
# [1] = tested on: Clostridium sporogenes DSM 1664; experiment: growth (OD595) fold change vs plate DMSO controls (fold change (ratio)); higher = more growth
# How it was run: (§1)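 The reported measure is growth: the fold change against the median of DMSO controls on the plate. Absorbance at 595 nm from anaerobic 96-well mGAM cultures grown for 27 h at 37 °C was blank-subtracted, corrected for background with 20 µM compound solutions in water, and converted to OD with a calibration factor of 5. Fold changes above 1.5 appear as NA, and values are the mean of 2 biological replicates.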
# [2] = tested on: Escherichia coli IAI1; experiment: as above
# How it was run: as §1
# [3] = tested on: Klebsiella aerogenes DSM 30053; experiment: as above
# How it was run: as §1
# [4] = tested on: Ruminococcus gnavus DSM 108212; experiment: as above
# How it was run: as §1
# [5] = tested on: Klebsiella aerogenes DSM 30053; experiment: fold change of Histamine concentration vs plate DMSO controls (fold change (ratio)); higher = more amine produced, active = hit call of the paper (significant change in both replicates, either direction)
# How it was run: (§2)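 Amines were quantified by LC–triple-quadrupole MS in dynamic MRM mode against external calibration curves, with drift correction within each batch. The samples were whole anaerobic mGAM cultures of four gut bacterial strains, grown for 27 h at 37 °C in 80 µL wells and extracted with cold acetonitrile/methanol with 0.1% formic acid, then centrifuged. Values are reported as fold change over DMSO controls on the same plate. The mean of 2 biological replicates is given.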
# [6] = tested on: Clostridium sporogenes DSM 1664; experiment: fold change of Tryptamine concentration vs plate DMSO controls (fold change (ratio)); higher = more amine produced, active = hit call of the paper (significant change in both replicates, either direction)
# How it was run: as §2
# [7] = tested on: Ruminococcus gnavus DSM 108212; experiment: as above
# How it was run: as §2
# [8] = tested on: Escherichia coli IAI1; experiment: fold change of Putrescine concentration vs plate DMSO controls (fold change (ratio)); higher = more amine produced, active = hit call of the paper (significant change in both replicates, either direction)
# How it was run: as §2
# [9] = tested on: Klebsiella aerogenes DSM 30053; experiment: as above
# How it was run: as §2
# [10] = tested on: Escherichia coli IAI1; experiment: fold change of Cadaverine concentration vs plate DMSO controls (fold change (ratio)); higher = more amine produced, active = hit call of the paper (significant change in both replicates, either direction)
# How it was run: as §2
# [11] = tested on: Klebsiella aerogenes DSM 30053; experiment: as above
# How it was run: as §2
# [12] = tested on: Ruminococcus gnavus DSM 108212; experiment: fold change of 2-Phenylethylamine concentration vs plate DMSO controls (fold change (ratio)); higher = more amine produced, active = hit call of the paper (significant change in both replicates, either direction)
# How it was run: as §2
smiles,measurement,setting,value
CCC(=O)c1ccc(O)cc1 [Paroxypropione] (20 µM),growth,[1],0.967
same,growth,[2],0.989
same,growth,[3],0.996
same,growth,[4],1
same,fold change of Histamine concentration,[5],1.03 (inactive)
same,fold change of Tryptamine concentration,[6],0.946 (inactive)
same,fold change of Tryptamine concentration,[7],1.02 (inactive)
same,fold change of Putrescine concentration,[8],1.01 (inactive)
same,fold change of Putrescine concentration,[9],1.02 (inactive)
same,fold change of Cadaverine concentration,[10],1.01 (inactive)
same,fold change of Cadaverine concentration,[11],1.01 (inactive)
same,fold change of 2-Phenylethylamine concentration,[12],0.952 (inactive)
CC(C)(C)NCC(O)c1cc(O)cc(O)c1 (centres undefined) [Terbutaline hemisulfate] (20 µM),growth,[1],0.98
same,growth,[2],1.02
same,growth,[3],1.05
same,growth,[4],1.11
same,fold change of Histamine concentration,[5],1.02 (inactive)
same,fold change of Tryptamine concentration,[6],1.05 (inactive)
same,fold change of Tryptamine concentration,[7],1.06 (inactive)
same,fold change of Putrescine concentration,[8],1.05 (inactive)
same,fold change of Putrescine concentration,[9],0.985 (inactive)
same,fold change of Cadaverine concentration,[10],0.932 (inactive)
same,fold change of Cadaverine concentration,[11],0.993 (inactive)
same,fold change of 2-Phenylethylamine concentration,[12],1.06 (inactive)
Oc1c(Br)cc(Br)c2cccnc12 [Broxyquinoline] (20 µM),growth,[1],0.98
same,growth,[2],0.92
same,growth,[3],0.951
same,growth,[4],0.643
same,fold change of Histamine concentration,[5],1.09 (inactive)
same,fold change of Tryptamine concentration,[6],0.919 (inactive)
same,fold change of Tryptamine concentration,[7],0.562 (active)
same,fold change of Putrescine concentration,[8],1.03 (inactive)
same,fold change of Putrescine concentration,[9],1.02 (inactive)
same,fold change of Cadaverine concentration,[10],1.2 (inactive)
same,fold change of Cadaverine concentration,[11],0.968 (inactive)
same,fold change of 2-Phenylethylamine concentration,[12],0.6 (inactive)
CCOc1ccccc1C(N)=O [Ethenzamide] (20 µM),growth,[1],1.07
same,growth,[2],1
same,growth,[3],1.01
same,growth,[4],0.956
same,fold change of Histamine concentration,[5],1.02 (inactive)
same,fold change of Tryptamine concentration,[6],1.1 (inactive)
same,fold change of Tryptamine concentration,[7],1.01 (inactive)
same,fold change of Putrescine concentration,[8],0.983 (inactive)
same,fold change of Putrescine concentration,[9],0.985 (inactive)
same,fold change of Cadaverine concentration,[10],0.986 (inactive)
same,fold change of Cadaverine concentration,[11],0.978 (inactive)
same,fold change of 2-Phenylethylamine concentration,[12],1.03 (inactive)
Cc1nc(C)c(Cl)c(O)c1Cl [Clopidol] (20 µM),growth,[1],1.18
same,growth,[2],1.01
same,growth,[3],1.04
same,growth,[4],1.14
same,fold change of Histamine concentration,[5],1 (inactive)
same,fold change of Tryptamine concentration,[6],0.998 (inactive)
same,fold change of Tryptamine concentration,[7],1.01 (inactive)
same,fold change of Putrescine concentration,[8],1.02 (inactive)
same,fold change of Putrescine concentration,[9],0.991 (inactive)
same,fold change of Cadaverine concentration,[10],1.02 (inactive)
same,fold change of Cadaverine concentration,[11],0.985 (inactive)
same,fold change of 2-Phenylethylamine concentration,[12],1.01 (inactive)
Nc1cc(-c2ccncc2)c[nH]c1=O [Amrinone] (20 µM),growth,[1],1.17
same,growth,[2],0.984
same,growth,[3],1.02
same,growth,[4],1.19
same,fold change of Histamine concentration,[5],0.956 (inactive)
same,fold change of Tryptamine concentration,[6],1.05 (inactive)
same,fold change of Tryptamine concentration,[7],1 (inactive)
same,fold change of Putrescine concentration,[8],1.02 (inactive)
same,fold change of Putrescine concentration,[9],0.998 (inactive)
same,fold change of Cadaverine concentration,[10],0.982 (inactive)
same,fold change of Cadaverine concentration,[11],1.02 (inactive)
same,fold change of 2-Phenylethylamine concentration,[12],0.97 (inactive)
OC[C@@H](O)[C@@H](O)[C@H](O)[C@@H](O)CO [Sorbitol] (50 µM),growth,[1],1.06
same,growth,[2],0.929
same,growth,[3],0.967
same,growth,[4],1.1
same,fold change of Histamine concentration,[5],1.03 (inactive)
same,fold change of Tryptamine concentration,[6],0.988 (inactive)
same,fold change of Tryptamine concentration,[7],0.966 (inactive)
same,fold change of Putrescine concentration,[8],0.923 (inactive)
same,fold change of Putrescine concentration,[9],0.869 (inactive)
same,fold change of Cadaverine concentration,[10],1.1 (inactive)
same,fold change of Cadaverine concentration,[11],1.06 (inactive)
same,fold change of 2-Phenylethylamine concentration,[12],0.959 (inactive)
CCN(CC)C(=O)Nc1ccc(OCC(O)CNC(C)(C)C)c(C(C)=O)c1 (centres undefined) [Celiprolol hydrochloride] (20 µM),growth,[1],1.03
same,growth,[2],0.981
same,growth,[3],0.953
same,growth,[4],0.712
same,fold change of Histamine concentration,[5],1.09 (inactive)
same,fold change of Tryptamine concentration,[6],0.988 (inactive)
same,fold change of Tryptamine concentration,[7],1.02 (inactive)
same,fold change of Putrescine concentration,[8],1 (inactive)
same,fold change of Putrescine concentration,[9],1.01 (inactive)
same,fold change of Cadaverine concentration,[10],1.02 (inactive)
same,fold change of Cadaverine concentration,[11],0.988 (inactive)
same,fold change of 2-Phenylethylamine concentration,[12],1.04 (inactive)
CC(=O)Nc1ccccc1 [Acetanilide] (20 µM),growth,[1],1.1
same,growth,[2],0.998
same,growth,[3],1
same,growth,[4],0.941
same,fold change of Histamine concentration,[5],1.01 (inactive)
same,fold change of Tryptamine concentration,[6],1.03 (inactive)
same,fold change of Tryptamine concentration,[7],1.02 (inactive)
same,fold change of Putrescine concentration,[8],1.04 (inactive)
same,fold change of Putrescine concentration,[9],1.02 (inactive)
same,fold change of Cadaverine concentration,[10],0.982 (inactive)
same,fold change of Cadaverine concentration,[11],1.01 (inactive)
same,fold change of 2-Phenylethylamine concentration,[12],1.05 (inactive)
O=c1[nH]cnc2c1ncn2[C@@H]1O[C@H](CO)[C@@H](O)[C@H]1O [Inosine] (20 µM),growth,[1],0.976
same,growth,[2],1.01
same,growth,[3],1.01
same,growth,[4],0.919
same,fold change of Histamine concentration,[5],1.01 (inactive)
same,fold change of Tryptamine concentration,[6],1.06 (inactive)
same,fold change of Tryptamine concentration,[7],0.997 (inactive)
same,fold change of Putrescine concentration,[8],1.02 (inactive)
same,fold change of Putrescine concentration,[9],1.02 (inactive)
same,fold change of Cadaverine concentration,[10],1.01 (inactive)
same,fold change of Cadaverine concentration,[11],0.997 (inactive)
same,fold change of 2-Phenylethylamine concentration,[12],0.963 (inactive)
O=c1[nH]c(=O)n([C@H]2C[C@H](O)[C@@H](CO)O2)cc1I [Idoxuridine] (20 µM),growth,[1],0.856
same,growth,[2],1.02
same,growth,[3],1.04
same,growth,[4],0.871
same,fold change of Histamine concentration,[5],1.03 (inactive)
same,fold change of Tryptamine concentration,[6],1.25 (active)
same,fold change of Tryptamine concentration,[7],1.05 (inactive)
same,fold change of Putrescine concentration,[8],1.18 (inactive)
same,fold change of Putrescine concentration,[9],1.02 (inactive)
same,fold change of Cadaverine concentration,[10],0.982 (inactive)
same,fold change of Cadaverine concentration,[11],1 (inactive)
same,fold change of 2-Phenylethylamine concentration,[12],1.08 (inactive)
COc1ccc(CCC(=O)c2c(O)cc(O[C@@H]3O[C@H](CO)[C@@H](O)[C@H](O)[C@H]3O[C@@H]3O[C@@H](C)[C@H](O)[C@@H](O)[C@H]3O)cc2O)cc1O [Neohesperidin Dihydrochalcone (Nhdc)] (50 µM),growth,[1],1.25
same,growth,[2],0.987
same,growth,[3],1.01
same,growth,[4],1.05
same,fold change of Histamine concentration,[5],1.02 (inactive)
same,fold change of Tryptamine concentration,[6],1.01 (inactive)
same,fold change of Tryptamine concentration,[7],0.995 (inactive)
same,fold change of Putrescine concentration,[8],1.01 (inactive)
same,fold change of Putrescine concentration,[9],1.02 (inactive)
same,fold change of Cadaverine concentration,[10],0.96 (inactive)
same,fold change of Cadaverine concentration,[11],0.99 (inactive)
same,fold change of 2-Phenylethylamine concentration,[12],0.961 (inactive)
